For assay [1], the system named is Zika virus NS2B-NS3 protease (linked construct). In words: Primary screen NINDS Rhodamine qHTS for Zika virus inhibitors (AID 1347160). Further: nearly all actives have a fitted effect of over 55% in size. The gist of the method: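 Kinetic fluorescence (Ex 480 nm, Em 540 nm) over 15 min with 1.5 microM Rhodamine110 peptide and 25 nM linked protease.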
The target of assay [2] is Calcium and integrin-binding protein 1 (Homo sapiens) (UniProt Q99828). In words: Primary qHTS for Identification of Calcium Integrin Binding Protein 1 (CIB1) Competitor (AID 1508620).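 Further: GST tagged CIB1 binding a fluorescein labelled alphaIIb integrin peptide tracer; top concentration of the series differs between compounds; on the % scale 0 is the no-effect control and ±100 the full control effect.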 The gist of the method: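 CIB1-GST (1 uM final) and compound incubated 15 min at room temperature before adding FITC-alphaIIb peptide tracer (100 nM final). Competition for binding read by fluorescence polarization (ex 480, em 540) after another 15 min at room temperature.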
Sequence of Calcium and integrin-binding protein 1 (Homo sapiens) (Q99828 whole entry, looked up): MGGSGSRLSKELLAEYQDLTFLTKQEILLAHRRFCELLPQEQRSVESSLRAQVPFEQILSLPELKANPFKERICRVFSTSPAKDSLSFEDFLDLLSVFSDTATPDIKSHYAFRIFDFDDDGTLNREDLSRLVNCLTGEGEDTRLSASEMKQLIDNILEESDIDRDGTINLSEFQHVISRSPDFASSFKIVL

The nature of assay [3]: Primary qHTS for inhibitors of nuclear receptor binding SET domain protein 2 (NSD2) in an isogenic RCH-ACV NSD2 p.E1099K mutant (9B) (AID 1645876). Further: on the % scale 0 is the no-effect control and ±100 the full control effect; nearly all actives have a fitted effect of over 70% in size.
Assay [4] concerns the target Glutathione peroxidase 1 (Homo sapiens) (UniProt P07203). In words: Primary qHTS Assay for Inhibitors of Recombinant Selenoprotein Glutathione Peroxidase 1 (GPX1) (AID 1845191). Further: nearly all actives have a fitted effect of over 65% in size. The essentials:
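10 nM GPX1 + cpd, 30 min RT; start w/ 1 mM GSH, 0.5 mM cumene hydroperoxide, 0.5 mM NADPH, 100 nM GR, 0.01% BSA; buffer 50 mM Tris-HCl pH 7.5, 2 mM EDTA, 150 mM NaCl; Fl 340/450, 0 & 15 min.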
(Quantitative high-throughput screening tests each substance at several concentrations.)

Assay [5] concerns the target Phospholipid hydroperoxide glutathione peroxidase GPX4 (Homo sapiens) (UniProt P36969). In words: Primary qHTS Assay for Inhibitors of Recombinant Selenoprotein Glutathione Peroxidase 4 (GPX4) (AID 1845192). Further: on the % scale 0 is the no-effect control and ±100 the full control effect; nearly all actives have a fitted effect of over 65% in size. The essentials: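 NADPH consumption, followed by fluorescence at 340/450 nm between 0 and 15 min, reports GPX4 activity via coupled glutathione reductase (100 nM). Enzyme 200 nM was pre-exposed to compound 30 min; 0.5 mM cumene hydroperoxide and 1 mM GSH served as substrates.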

Assay [6] addresses Luciferin 4-monooxygenase (Photinus pyralis) (UniProt P08659). In words: Primary firefly luciferase (FLuc) qHTS assay for identification of artifact compounds. (AID 1845220). Further: nearly all actives have a fitted effect of over 60% in size. The following applies: outcome: dose series up to 54.1 µM unless noted. The essentials:
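Compounds sat 15 min at room temperature with 10 uM luciferin and 10 uM ATP (pH 7.6 Tris acetate). Firefly luciferase (10 nM final) was then added, and luminescence was read 5 min later. Data normalized to no-enzyme and DMSO controls were Hill-fitted.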

The subject of assay [7] is Nanoluciferase (engineered Oplophorus gracilirostris luciferase). In words: Primary Nanoluciferase (NLuc) qHTS assay for identification of artifact compounds. (AID 1845222).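 Further: 0% = DMSO and -100% = no enzyme.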 The essentials: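 Luminescence from secreted NLuc (filtered, 1:55-diluted S16 cell medium) read 5 min after Nano-Glo substrate; compounds preincubated 15 min, RT. Hill fits of inhibition normalized to DMSO and no-enzyme.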

A further assay relates to CRL-7250. In words: Cytotoxic Profiling of Annotated Libraries Using Quantitative High-Throughput Screening (AID 1296008). Further: nearly all actives have a fitted effect of over 60% in size. Further: potency means the concentration at half of the fitted maximal effect. On max response: on the % scale 0 is the no-effect control and ±100 the full control effect. The following applies: Five cell lines viability, CellTiter-Glo ATP luminescence, 48-72 h; max response: stronger effect = lower value. The essentials:
(§1)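 Cytotoxicity was measured as CellTiter-Glo ATP luminescence, read after 10 min at room temperature. Compound treatment of the cells lasted 48 or 72 hr at 37 degrees Celsius in a qHTS format.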
On the technique in general: Cellular ATP, detected with luciferase, serves as a proxy for viable cell number.

The test system of a further assay is HEK293. The assay is described as above. The following applies: Five cell lines viability, CellTiter-Glo ATP luminescence, 48-72 h; max response: stronger effect = lower value. The gist of the method:
as §1

The subject of another assay is HaCat. The assay is described as above. The following applies: Five cell lines viability, CellTiter-Glo ATP luminescence, 48-72 h; max response: stronger effect = lower value. The essentials:
as §1

For a further assay, the system named is NIH3T3. Described as above. The following applies: Five cell lines viability, CellTiter-Glo ATP luminescence, 48-72 h; max response: stronger effect = lower value. The gist of the method:
as §1

In another assay the test system is C33A. In words: Primary qHTS to identify gynecologic anti-cancer compounds using libraries of approved drugs and bioactive compounds (AID 1345084). Further: on the % scale 0 is the no-effect control and ±100 the full control effect; nearly all actives have a fitted effect of over 55% in size. Particulars: Gynecologic cancer cell panel viability, ATPlite luminescence, 48 h; series mostly up to 57.5 µM. The gist of the method: (§2)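 Luminescence from the ATPlite ATP-monitoring reagent indicates viable cell number; lower signal means cytotoxicity. Cells received compound 16 h after seeding and were exposed for 48 h across five concentrations.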

Another assay has as its system CASKI. Described as above. Particulars: Gynecologic cancer cell panel viability, ATPlite luminescence, 48 h; series mostly up to 57.5 µM. The essentials:
as §2

The next assay concerns Es-2. The assay is described as above. The following applies: Gynecologic cancer cell panel viability, ATPlite luminescence, 48 h; series mostly up to 57.5 µM. The gist of the method: as §2
A further assay relates to Hek293T. The assay is described as above. Particulars: Gynecologic cancer cell panel viability, ATPlite luminescence, 48 h, control line for the selectivity index; series mostly up to 57.5 µM. The essentials:
as §2

A further assay relates to JEG-3. Described as above. Particulars: Gynecologic cancer cell panel viability, ATPlite luminescence, 48 h; series mostly up to 57.5 µM. The gist of the method:
as §2

In the next assay the test system is OV90. The assay is described as above. The following applies: Gynecologic cancer cell panel viability, ATPlite luminescence, 48 h; series mostly up to 57.5 µM. The gist of the method: as §2
The next assay relates to PA-1. The assay is described as above. The following applies: Gynecologic cancer cell panel viability, ATPlite luminescence, 48 h; series mostly up to 57.5 µM. The gist of the method:
as §2

The next assay concerns Tov-21-G. The description is as above. Particulars: Gynecologic cancer cell panel viability, ATPlite luminescence, 48 h; series mostly up to 57.5 µM. The gist of the method:
as §2

For a further assay, the system named is Tov112D. Described as above. The following applies: Gynecologic cancer cell panel viability, ATPlite luminescence, 48 h; series mostly up to 57.5 µM. The gist of the method: as §2

Values without a mark were called inactive. Records with an inconclusive call do not appear. Activity calls are given as the source filed them. The call rests on the fitted dose curve; in most records, active means well fitted curve in the direction sought with a large enough effect; inconclusive means small, poorly fitted or top-dose-only effect, or another doubt; inactive means no such curve, though single readings can be large; an effect the other way counts as inactive or inconclusive.

Sequence of Glutathione peroxidase 1 (Homo sapiens) (P07203 whole entry, looked up): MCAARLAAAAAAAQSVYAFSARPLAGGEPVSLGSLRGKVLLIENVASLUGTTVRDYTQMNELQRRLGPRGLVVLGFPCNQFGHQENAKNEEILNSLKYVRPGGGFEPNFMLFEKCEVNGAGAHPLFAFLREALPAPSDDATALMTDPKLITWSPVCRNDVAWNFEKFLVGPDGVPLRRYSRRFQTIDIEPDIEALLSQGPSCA
Sequence of Phospholipid hydroperoxide glutathione peroxidase GPX4 (Homo sapiens) (P36969 whole entry, looked up): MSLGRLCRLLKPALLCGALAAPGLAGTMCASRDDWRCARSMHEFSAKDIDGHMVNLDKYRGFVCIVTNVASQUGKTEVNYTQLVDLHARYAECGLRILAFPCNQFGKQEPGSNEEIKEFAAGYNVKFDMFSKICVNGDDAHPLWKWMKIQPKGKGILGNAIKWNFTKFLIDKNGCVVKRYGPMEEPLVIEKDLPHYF

Consider `O=C1N[C@@H](Cc2ccccc2)CN2CCCC[C@@H]12`, for which the Potency entry in assay [1], in assay [2], in [3], in assay [4], in [5] and in assay [7] was “inactive” in each case. In addition, the Potency entry in the assay with C33A, in the assay on CASKI, in the assay on Es-2, with Hek293T, in the assay on JEG-3 and in the assay with OV90 was “inactive” throughout. In addition, the Potency entry with PA-1, with Tov-21-G and in the assay on Tov112D was “inactive” throughout. The result (in [6]; in the assay on HaCat) was inactive. In addition, the max response is -11.6% in the assay with CRL-7250, -0.0326% with HEK293 and 1.01% with NIH3T3.

Regarding `C[C@]12CCC(=O)C=C1CC[C@@H]1[C@@H]2[C@@H](O)C[C@]2(C)C(=O)CC[C@@H]12`, the Potency result in assay [1], in [2], in [3], in assay [4], in assay [5] and in assay [7] was “inactive” in each case. Also, the Potency result in the assay on C33A, with CASKI, in the assay on Es-2, with Hek293T, in the assay with JEG-3 and with OV90 was “inactive” each time. The Potency result in the assay with PA-1, with Tov-21-G and in the assay on Tov112D was “inactive” each time. The compound was classed as inactive (in assay [6]; in the assay on CRL-7250). Moreover, the max response is -2.71% in the assay with HEK293, -8.66% in the assay on HaCat and 2.17% in the assay with NIH3T3.

Turning to `CN1CCc2cc3c(cc2C1C1OC(=O)c2c1ccc1c2OCO1)OCO3` (centres undefined), the Potency result in assay [1], in [2], in assay [3], in assay [4], in [5] and in [7] was “inactive” throughout. The Potency entry in the assay on C33A, in the assay with CASKI, in the assay on Es-2, with Hek293T, in the assay with JEG-3 and in the assay with OV90 was “inactive” each time. Further, the Potency result with PA-1, with Tov-21-G and in the assay with Tov112D was “inactive” throughout. Also, the compound was classed as inactive in assay [6]. The max response in the assay with CRL-7250 was -4.88%; in the assay on HEK293, 1.39%; in the assay with HaCat, -1.45%; in the assay with NIH3T3, 0.735%.

Regarding `CN1CCc2cc3c(cc2[C@H]1[C@@H]1OC(=O)c2c1ccc1c2OCO1)OCO3`, the Potency result (in assay [1]; in assay [2]; in assay [3]; in assay [4]; in [7]; with C33A) was “inactive” each time. Also, the Potency entry with CASKI, in the assay on Es-2, in the assay on Hek293T, in the assay on JEG-3, in the assay with OV90 and in the assay on PA-1 was “inactive” throughout. Further, the Potency result in the assay on Tov-21-G and in the assay on Tov112D was “inactive” in each case. For the same compound, the outcome (in [6]; with HaCat) was inactive. Further, the max response with CRL-7250 is -0.453%; in the assay with HEK293 it was -2.62%; in the assay on NIH3T3 it was -16.9%.

Turning to `CNC(=O)c1cc(C#N)cc(C)c1NC(=O)c1cc(Br)nn1-c1ncccc1Cl`, the Potency result in [1], in assay [2], in [3], in assay [4], in assay [5] and in assay [7] was “inactive” each time. For the same compound, the Potency entry with C33A, with CASKI, with Es-2, in the assay with Hek293T, in the assay on JEG-3 and in the assay with OV90 was “inactive” in each case. Moreover, the Potency result in the assay on PA-1, in the assay on Tov-21-G and in the assay on Tov112D was “inactive” in each case. The outcome in assay [6] was inactive. Besides, the max response in the assay with CRL-7250 is 0.534%; in the assay on HaCat it was -17.6%; in the assay with NIH3T3, -18.9%. In addition, in the assay with HEK293, the Potency was 13 µM (active).

The record behind these values is PubChem BioAssay (NCATS).
